IL1B secr inh: blocks inflammasome-driven IL-1 beta release; THP-1 LPS/ATP IL-1B secretion, AlphaLISA, 16 h; stronger effect = lower value; activity change, % at 57.5 µM; actives 4.7% (n = 360,000); in the data active means activity change below about -50%; inconclusive means mostly about -30% to -49%
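THP-1 cells pretreated 1 hr with compounds (up to 57.5 uM final), then stimulated with LPS (250 ng/mL final) plus ATP (1.25 mM final); secreted IL-1B measured by AlphaLISA after 16 hr, decreased signal indicating inhibition.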
TDP1 cell CPT: growth inhibition of DT40 Tdp1-/-;hTDP1 cells with camptothecin (screen for TDP1 inhibitors); chicken DT40 Tdp1-/-;hTDP1 cells + 20 nM CPT, ATP luminescence, 48 h; Potency, µM (highest dose often 46.2 µM), most hits filed as inhibitors; actives 12% (n = 420,000); further: nearly all actives have a fitted effect of over 55% in size
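Cell growth measured by CellTiter-Glo luminescence after a minimum 48 h, 37 C compound exposure with 20 nM CPT in Tdp1-knockout DT40 cells stably expressing hTDP1, seeded 400/well; qHTS titration format.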
VP16 counter: counter-screen for ROR gamma inhibitors: Gal4-VP16 reporter. Drosophila S2 Gal4-VP16 UAS-luciferase, luminescence, 20 h. Potency, µM (top dose mostly 53.6 µM), hits mostly inhibitors. actives 3.5% (n = 310,000);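 further: Gal4-VP16 expression switched on by copper sulfate through the metallothionein promoter; nearly all actives have a fitted effect of over 50% in size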
TDP1 cell noCPT: qHTS for Inhibitors of human tyrosyl-DNA phosphodiesterase 1 (TDP1): qHTS in cells in absence of CPT | DT40 Tdp1-/- hTDP1 cells, no CPT, ATP luminescence, 48 h | Potency, µM (top dose mostly 46.2 µM), usual class: inhibitors | actives 15% (n = 420,000) | AID 686978, 2013; further: nearly all actives have a fitted effect of over 55% in size
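Chicken DT40 Tdp1-/- cells stably complemented with human TDP1 were seeded at 400 cells/well with DMSO in place of 20 nM camptothecin. After compound pinning, cells grew at least 48 hr at 37 °C; viability read by CellTiter-Glo luminescence.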
ELG1 DNA repair: ELG1-dependent DNA repair inhibition; HEK293T ELG1-luciferase reporter, luminescence, 16 h; DNA damage induced by 5-fluorouridine; Potency, µM (highest dose often 46.1 µM), usual class: inhibitors; actives 2.3% (n = 330,000); AID 504467; further: nearly all actives have a fitted effect of over 55% in size
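Quantitative HTS, concentration-response format. 2,000 cells/well co-treated with 5-fluorouridine and compound, 16 hr in 5% CO2 at 37 °C; ONE-Glo luminescence read after 30 min.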
RORgamma inh: ROR gamma (mouse) transcription inhibition | Drosophila S2 Gal4-RORgamma UAS-luciferase reporter, 20 h | Potency, µM (top dose mostly 53.6 µM), most hits filed as inhibitors | actives 5.4% (n = 310,000) | AID 2551; further: nearly all actives have a fitted effect of over 60% in size
Target sequence (P51450 whole entry, looked up, the tested form may be a part): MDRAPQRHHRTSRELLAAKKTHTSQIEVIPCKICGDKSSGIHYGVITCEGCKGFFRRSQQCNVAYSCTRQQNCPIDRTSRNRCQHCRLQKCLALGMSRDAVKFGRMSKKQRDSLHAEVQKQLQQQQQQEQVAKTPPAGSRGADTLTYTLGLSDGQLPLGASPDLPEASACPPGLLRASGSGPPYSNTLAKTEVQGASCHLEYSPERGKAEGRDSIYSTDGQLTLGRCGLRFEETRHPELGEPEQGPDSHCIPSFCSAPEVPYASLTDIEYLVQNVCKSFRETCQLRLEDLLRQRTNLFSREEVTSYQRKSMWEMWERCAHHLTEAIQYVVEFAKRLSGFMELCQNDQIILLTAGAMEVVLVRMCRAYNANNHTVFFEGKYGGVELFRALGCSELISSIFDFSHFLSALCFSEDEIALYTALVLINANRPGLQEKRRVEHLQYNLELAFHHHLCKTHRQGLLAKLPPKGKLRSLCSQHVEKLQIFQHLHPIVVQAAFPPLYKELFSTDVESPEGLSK
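Compounds are pin-transferred onto Drosophila Schneider cells expressing a copper-inducible Gal4–ROR gamma transactivation domain fusion. After 1 hr, copper sulfate is added to 700 uM final; luciferase is read 20 hr later.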
Large screens that a line does not name were inactive. Hits are enriched below; roughly 21% of the tested compounds scored in any of these assays. Unless noted, the call rests on the fitted dose curve; in most records, active means well fitted curve in the direction sought with a large enough effect; inconclusive means small, poorly fitted or top-dose-only effect, or another doubt; inactive means no such curve, though single readings can be large; an effect the other way counts as inactive or inconclusive.

CS(=O)(=O)N(CC(=O)N1CCCC1)Cc1ccc(F)cc1	none
Cc1ccc(-n2nnnc2CNC(=O)C(C)(C)C)cc1C	none (no result: IL1B secr inh, VP16 counter, ELG1 DNA repair, RORgamma inh)
CS(=O)(=O)N1CCN(c2ccc(NC(=O)c3ccc(-c4ccc(Cl)cc4)o3)cc2)CC1	TDP1 cell CPT inconclusive, TDP1 cell noCPT inconclusive, ELG1 DNA repair inconclusive
C[C@@H]1CC2C3CCC4=CC(=O)C=CC4(C)[C@@]3(F)[C@@H](O)CC2(C)[C@@]1(O)C(=O)CO (stereo partly drawn)	none (no result: IL1B secr inh, TDP1 cell CPT, TDP1 cell noCPT, ELG1 DNA repair)
Cc1sc(NC(=O)CSc2nnc(CCNC(=O)c3cccs3)n2C)nc1-c1ccccc1	TDP1 cell noCPT inconclusive, ELG1 DNA repair 16µM
COc1ccc(-c2cc3nc(-c4ccccc4)cc(N4CCC(O)CC4)n3n2)cc1	IL1B secr inh -151.5, TDP1 cell CPT inconclusive, TDP1 cell noCPT inconclusive, ELG1 DNA repair 16.4µM
N=c1n(CCCOc2ccc(Br)cc2)c2ccccc2n1CC(N)=O	TDP1 cell CPT 18µM, TDP1 cell noCPT 16µM
COc1ccc(NS(=O)(=O)c2ccc(-c3coc(C)n3)cc2)cc1	TDP1 cell CPT inconclusive, ELG1 DNA repair inconclusive, RORgamma inh inconclusive
COc1cc2c(NC3CCN(C)CC3)nc(N3CCCN(C)CC3)nc2cc1OCC1CCCCN1 (stereo not drawn)	TDP1 cell CPT 11µM, TDP1 cell noCPT inconclusive (no result: IL1B secr inh, VP16 counter, ELG1 DNA repair, RORgamma inh)
Cc1scc(C(=O)NNC(=S)NC(C)c2ccccc2)c1C (stereo not drawn)	TDP1 cell CPT 16µM, TDP1 cell noCPT 21µM
COC(=O)[C@@]1(Cc2ccc(F)cc2)[C@H]2c3cc(C(=O)N(C)C)n(C)c3C[C@H]2CN1C(=O)c1ccccc1	TDP1 cell CPT inconclusive, TDP1 cell noCPT inconclusive (no result: ELG1 DNA repair)
CCc1ccc(-c2cc(C)no2)cc1S(=O)(=O)N1CCN(c2ccccc2)CC1	TDP1 cell CPT 16µM, TDP1 cell noCPT inconclusive
COc1cc2c(cc1OC)C1CCC3=C([C@H](C)OC3=O)N1CC2 (stereo partly drawn)	none (no result: IL1B secr inh, ELG1 DNA repair)
CN(Cc1cccc(Cl)c1Cl)CC(O)COc1ccccc1 (stereo not drawn)	TDP1 cell CPT inconclusive, TDP1 cell noCPT inconclusive
Cc1cc(N/N=C/c2cccc(Cl)c2)nc(-n2nc(C)cc2C)n1	TDP1 cell CPT 0.58µM, VP16 counter 1.3µM, TDP1 cell noCPT 0.82µM, ELG1 DNA repair 16µM, RORgamma inh 0.071µM
COc1ccc(-c2cc(-c3ccc(OC)cc3)c(C#N)c(SC)n2)cc1	RORgamma inh inconclusive
COc1ccc(-n2ccnc(NCCc3ccc(S(N)(=O)=O)cc3)c2=O)cc1Cl	TDP1 cell noCPT inconclusive (no result: IL1B secr inh, VP16 counter, ELG1 DNA repair, RORgamma inh)
CCOC(=O)c1c(C)[nH]c(C2=NNC(=Nc3ccccc3)SC2)c1C	IL1B secr inh -67, TDP1 cell CPT 13µM, VP16 counter 11µM, TDP1 cell noCPT 9.2µM, ELG1 DNA repair inconclusive, RORgamma inh inconclusive
CN1CC(=O)N(CC(=O)Nc2cccc(S(=O)(=O)N3CCOCC3)c2)C1=O	RORgamma inh inconclusive
CCCN(CC(=O)Nc1ccccc1OC)C(=O)c1ccc2[nH]c3c(c2c1)CC(C)CC3 (stereo not drawn)	IL1B secr inh -59, TDP1 cell CPT inconclusive, TDP1 cell noCPT inconclusive, ELG1 DNA repair inconclusive (no result: VP16 counter, RORgamma inh)
CNC(=S)NN(c1ccccc1)c1ccccc1	VP16 counter inconclusive, RORgamma inh 18µM
COc1ccccc1C1CN(Cc2cccc(C)n2)Cc2ccccc2O1 (stereo not drawn)	TDP1 cell noCPT 16µM (no result: IL1B secr inh, VP16 counter, ELG1 DNA repair, RORgamma inh)
CS(=O)(=O)c1nc(-c2ccc(Br)cc2)cc(-c2ccccc2)c1C#N	IL1B secr inh -59, TDP1 cell CPT 4.1µM, VP16 counter inconclusive, TDP1 cell noCPT 2.6µM, ELG1 DNA repair 16µM, RORgamma inh 3.2µM
O=C(NC1(C(F)(F)F)N=C(c2ccccc2)N(Cc2ccccc2)C1=O)c1ccc(F)cc1 (stereo not drawn)	TDP1 cell CPT 21µM, TDP1 cell noCPT inconclusive (no result: IL1B secr inh, VP16 counter, ELG1 DNA repair, RORgamma inh)
Cc1cccc(N2CCN(C(=O)c3cccc(-n4c(C)nc5cccnc54)c3)CC2)c1C	TDP1 cell CPT 7.3µM, TDP1 cell noCPT 5.8µM (no result: IL1B secr inh, VP16 counter, ELG1 DNA repair, RORgamma inh)
Cc1nc2nc(C)c(NS(=O)(=O)c3ccc(Cl)s3)c(=O)n2[nH]1	none
CC(C)c1cc(C(C)C)c(S(=O)(=O)NC(c2ccccn2)C23CC2C3)c(C(C)C)c1 (stereo not drawn)	TDP1 cell CPT inconclusive, TDP1 cell noCPT 16µM (no result: VP16 counter, ELG1 DNA repair, RORgamma inh)
O=C(Nc1ccccc1C(F)(F)F)C1(S(=O)(=O)c2ccc(Cl)cc2)CC1	none (no result: IL1B secr inh, VP16 counter, ELG1 DNA repair, RORgamma inh)
FC(F)Sc1nc2ccccc2[nH]1	VP16 counter inconclusive, ELG1 DNA repair inconclusive, RORgamma inh 13µM (no result: IL1B secr inh)
Cc1ccccc1-c1nc(N2CCNCC2)c2ccccc2n1	none (no result: IL1B secr inh, ELG1 DNA repair)
